Among the data in PubChem BioAssay (NCI) are growth values, retold here.

Holding throughout (assay): NCI-60 one-dose screen, 48 h (100 = growth as untreated, 0 = no growth, -100 = all killed)
Settings in all cases: 10 µM unless noted

For assay [1], the system named is NCI-H23 lung.
Assay [2] concerns NCI-H226 lung.
Assay [3] relates to NCI-H322M lung.
Assay [4] deals with HOP-62 NSCLC.
Assay [5] deals with NCI-H460 lung.
The test system of assay [6] is A549/ATCC NSCLC.
In assay [7] the test system is 786-0 renal.
The subject of assay [8] is COLO 205 colon.
Assay [9] deals with NCI-H522 lung.
Assay [10] relates to HOP-92 NSCLC.

This is part of a sample that, as a whole, favours compounds with a hit. Of some 83,000 tested, about 20% had one in any assay.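 Method: cells in 96-well plates; compound added at one concentration; 48 h incubation; percent growth measured; values under 10 scored active.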 Unmarked numbers belong to inactive results. The source made the active and inactive calls.

For the compound `O=c1cc(-c2ccccc2)oc2cc(OCCCC[P+](c3ccccc3)(c3ccccc3)c3ccccc3)cc(O)c12`, the growth in assay [1] is -93% (active); in [2], -29% (active); in [3], -100% (active); in assay [4] it was -63.6% (active); in assay [5], -75.8% (active); in [6], -56% (active). For the same compound, the growth in [7] is -69.5% (active); in assay [8] it was -56.3% (active).

Regarding `C=C1CCC2C3(C)COC(c4ccccc4)OC3CCC2(C)C1CC(Sc1ccccc1)C1=CCOC1=O` (configuration not stated), the growth in [1] is 44.2%; in assay [2] it was 10.6%; in [3], 80.5%; in assay [4], 88.6%; in [5] it was 84.6%; in assay [9] it was 3.01% (active). Further, the growth in [6] was 35.3%; in assay [7], 52.3%; in assay [8], 71.3%.

For `Cc1sc2c(c1C)C(c1ccc(Cl)cc1)=N[C@@H](CC(=O)NCCCCCNC(=O)COc1ccc(C3CCC(=O)NC3=O)cc1)c1nnc(C)n1-2` (some centres not stated), the growth is 47.3% in assay [1]; 8.38% (active) in assay [2]; 23.7% in assay [3]; 16% in assay [4]; 73% in [5]; 3.85% (active) in [9]. Besides, the growth is 25.7% in assay [6], 26.5% in assay [7] and -61.7% (active) in assay [8].

Turning to `CCCCn1c(O)c(N=Nc2nc(-c3cc4ccccc4oc3=O)cs2)c2cc(Br)ccc21`, the growth in assay [1] is 98.3%; in assay [2], 99.2%; in [3], 102%; in assay [4] it was 110%; in assay [5], 114%; in assay [9], 101%. For the same compound, the figures for the growth in [6], in assay [7] and in assay [8] were 97.8%, 106% and 140%, respectively.

For the compound `O=C(Cn1c(/C=C/c2cccc([N+](=O)[O-])c2)nc2ccccc2c1=O)Nc1ccccc1`, the growth in assay [1] was 77.2%; in assay [2], 75.7%; in assay [3] it was 83.9%; in assay [4] it was 53.6%; in assay [10] it was 64.2%; in [9], 91.8%. For the same compound, the results for the growth in assay [6] and in assay [7] were 56.1% and 59.6%, respectively.

As for `Cn1cc(-c2cc(N)n3nc(-c4c[nH]c5ccccc45)cc3n2)c2cc(Br)cnc21`, the growth was -63.8% (active) in assay [1]; -33.1% (active) in [2]; -50.8% (active) in [3]; -51.2% (active) in [4]; -65.1% (active) in [5]; -75.4% (active) in assay [9]. Besides, the growth in assay [6] is -33% (active); in assay [7], -77% (active); in assay [8], -89.3% (active).

Consider `COc1ccc(-c2nc3cc(C)ccc3n2CC(=O)N=Nc2c(O)[nH]c3ccccc23)cc1`, for which the growth was -10.8% (active) in assay [1]; -35.5% (active) in assay [2]; 33.1% in [3]; 10.4% in [4]; -17.7% (active) in assay [5]; 42.1% in assay [9]. The growth was -34% (active) in assay [6], 60.8% in [7] and 7.85% (active) in assay [8].

In the case of `COc1c(F)ccc(C(=O)Nc2ccc3nc(NC(=O)C4CCCN(S(=O)(=O)c5cccc(Cl)c5)C4)sc3c2)c1F` (configuration not stated), the growth in assay [1] is 88.9%; in assay [2], 77.3%; in [3], 87.2%; in [4] it was 103%; in assay [5] it was 82%; in [9], 79%. Also, the growth in [6] was 68%; in assay [7] it was 61%; in assay [8], 86.2%.

As to `COc1ccc(N2N=C(c3ccc4c(c3)OCO4)CC2c2cccc(NC(=O)CCCNS(=O)(=O)c3ccc(F)cc3)c2)cc1` (configuration not stated), the growth in assay [1] is 73.7%; in assay [2], 67.2%; in assay [4] it was 82.4%; in [5], 50.6%; in assay [10], 90.4%; in [9], -7.84% (active). Also, the growth in assay [6] is 49.1%; in assay [7], 62.5%; in assay [8] it was 65.3%.

Consider `COc1cc(C2CC(c3cc(OC)c(OC)c(OC)c3)=NN2c2ccccc2)ccc1OCc1ccc(C)cc1` (configuration not stated), for which the growth in [1] was 101%; in assay [2], 80.2%; in assay [4], 99.6%; in assay [5], 99.3%; in assay [10] it was 111%; in assay [9] it was 82.3%. The growth in assay [6] was 102%; in assay [7], 102%; in [8] it was 119%.

For the compound `COc1cccc(-c2c(C#N)c(-c3ccc(Cl)cc3)nc3n[nH]c(-c4ccc(Cl)cc4)c23)c1`, the growth is 64.5% in assay [1]; 47.8% in assay [2]; 53.8% in assay [4]; 34.3% in assay [5]; -5.01% (active) in [10]; 43.8% in assay [9]. Moreover, the results for the growth in assay [6], in assay [7] and in assay [8] were 41.9%, 46.1% and 3.25% (active), respectively.

Take `N/C(=N\c1nc2ccccc2s1)NC(=O)Nc1c(Cl)cccc1Cl`: the growth in assay [1] was 31.9%; in [2] it was 67.2%; in assay [3] it was 68.2%; in [4], 58.7%; in [9], -19.3% (active); in [6], 38.8%. Also, the results for the growth in assay [7] and in assay [8] were 52.5% and 46.2%, respectively.

Take `CCCSc1nc(NCCc2c[nH]c3ccccc23)c(C#N)c(-c2ccccc2)n1`: the growth is 89.4% in assay [1]; 65.4% in assay [2]; 65.4% in assay [4]; 25% in assay [5]; 78.9% in [10]; 57.9% in assay [9]. For the same compound, the growth in [6] was 73.5%; in assay [7], 74.7%; in [8], 62.8%.

As to `Cc1cccc(-c2nc(Nc3ccc(C)c(S(N)(=O)=O)c3)c3ccccc3n2)c1`, the growth in assay [1] was 12.9%; in assay [2] it was 41.9%; in [3] it was 34%; in assay [4], 76.1%; in [9], -30.5% (active); in assay [6], 26.5%. In addition, the growth is 10.8% in assay [7] and 37.8% in assay [8].
